Experimental data published in PubChem BioAssay (NCI).
The panel holds about 83,000 compounds, 20% with a hit somewhere; the sample as a whole holds those more often.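 Growth was measured after 48 h exposure to one concentration of compound in 96-well plates. Values under 10 count as active.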 Active and inactive are the calls of the source.

Tests used:
Experiment in all cases: NCI-60 one-dose screen, 48 h (100 = growth as untreated, 0 = no growth, -100 = all killed)
Details in all cases: 10 µM unless noted
NCI-H23 lung = tested on: NCI-H23 lung
NCI-H226 lung = tested on: NCI-H226 lung
NCI-H322M lung = tested on: NCI-H322M lung
HOP-62 NSCLC = tested on: HOP-62 NSCLC
NCI-H460 lung = tested on: NCI-H460 lung
NCI-H522 lung = tested on: NCI-H522 lung
A549/ATCC NSCLC = tested on: A549/ATCC NSCLC
786-0 renal = tested on: 786-0 renal
COLO 205 colon = tested on: COLO 205 colon
DU-145 prostate = tested on: DU-145 prostate
K-562 leukemia = tested on: K-562 leukemia
MALME-3M melanoma = tested on: MALME-3M melanoma
MDA-MB-231 breast = tested on: MDA-MB-231 breast
RXF 393 renal = tested on: RXF 393 renal
SF-268 CNS = tested on: SF-268 CNS
SF-295 CNS = tested on: SF-295 CNS
SF-539 CNS = tested on: SF-539 CNS
UACC-257 melanoma = tested on: UACC-257 melanoma
M14 melanoma = tested on: M14 melanoma
HCT-15 colon = tested on: HCT-15 colon

Measured: growth

O=c1c(O)cccn1CCCNCCCN(CCCn1cccc(O)c1=O)CCCn1cccc(O)c1=O
inactive: NCI-H23 lung 97.7% | NCI-H226 lung 95% | NCI-H322M lung 94.5% | HOP-62 NSCLC 106% | NCI-H460 lung 99% | NCI-H522 lung 117% | A549/ATCC NSCLC 105% | 786-0 renal 107% | COLO 205 colon 125% | DU-145 prostate 112% | K-562 leukemia 117% | MALME-3M melanoma 108% | MDA-MB-231 breast 96% | RXF 393 renal 121% | SF-268 CNS 94% | SF-295 CNS 102% | SF-539 CNS 108% | UACC-257 melanoma 121% | M14 melanoma 103% | HCT-15 colon 99.2%

O=C(CCc1nnc(Cn2cncn2)o1)c1nc2ccccc2[nH]1
inactive: NCI-H23 lung 102% | NCI-H226 lung 101% | NCI-H322M lung 115% | HOP-62 NSCLC 103% | NCI-H460 lung 108% | NCI-H522 lung 95.5% | A549/ATCC NSCLC 105% | 786-0 renal 104% | COLO 205 colon 124% | DU-145 prostate 109% | K-562 leukemia 104% | MALME-3M melanoma 92% | MDA-MB-231 breast 98.7% | RXF 393 renal 121% | SF-268 CNS 105% | SF-295 CNS 103% | SF-539 CNS 103% | UACC-257 melanoma 112% | M14 melanoma 111% | HCT-15 colon 102%

CSC1=Nc2c(c(C)c(-c3ccccc3)n2CCCN2CCCCC2)C2=NC(=O)C[C@H](C)N12
inactive: NCI-H23 lung 63.1% | NCI-H226 lung 68.9% | NCI-H322M lung 62.1% | HOP-62 NSCLC 81.6% | NCI-H460 lung 38.3% | NCI-H522 lung 35.5% | A549/ATCC NSCLC 32.2% | 786-0 renal 80.1% | DU-145 prostate 47.6% | K-562 leukemia 11.6% | MALME-3M melanoma 56.5% | MDA-MB-231 breast 69.6% | RXF 393 renal 56.4% | SF-268 CNS 66.2% | SF-295 CNS 38.9% | SF-539 CNS 79% | UACC-257 melanoma 41.3% | M14 melanoma 59.8% | HCT-15 colon 81.2%
active: COLO 205 colon -87%

O=C(O)c1ccc(NC(=O)c2cccc(Nc3ccnc(C(F)(F)F)c3)c2)cc1
inactive: NCI-H23 lung 102% | NCI-H226 lung 99.8% | NCI-H322M lung 101% | HOP-62 NSCLC 107% | NCI-H460 lung 107% | NCI-H522 lung 87% | A549/ATCC NSCLC 106% | 786-0 renal 97.9% | COLO 205 colon 112% | DU-145 prostate 116% | K-562 leukemia 105% | MALME-3M melanoma 93.5% | MDA-MB-231 breast 110% | RXF 393 renal 103% | SF-268 CNS 104% | SF-295 CNS 88.8% | SF-539 CNS 106% | UACC-257 melanoma 98.7% | M14 melanoma 95.6% | HCT-15 colon 96.5%

C[C@@H]1CC[C@H]2[C@@H](C)C(O)O[C@@H]3O[C@]4(C)CC[C@@H]1[C@]32OO4 (stereo not given in full)
active: NCI-H522 lung -8.88% | COLO 205 colon 6.72%
inactive: NCI-H23 lung 15.4% | NCI-H226 lung 69.8% | NCI-H322M lung 68.9% | HOP-62 NSCLC 59.4% | NCI-H460 lung 30.6% | A549/ATCC NSCLC 41.5% | 786-0 renal 46.1% | DU-145 prostate 75.1% | K-562 leukemia 10.8% | MALME-3M melanoma 28.3% | MDA-MB-231 breast 77.4% | RXF 393 renal 49.3% | SF-268 CNS 52.7% | SF-295 CNS 26.4% | SF-539 CNS 33.6% | UACC-257 melanoma 38.3% | M14 melanoma 29.8% | HCT-15 colon 10.7%

COc1cc(Oc2cc(-c3cccnc3)ccc2NC(=O)Nc2ccc(F)cc2F)cc(OC)c1OC
inactive: NCI-H23 lung 99% | NCI-H226 lung 97% | NCI-H322M lung 112% | HOP-62 NSCLC 96.4% | NCI-H460 lung 99.1% | NCI-H522 lung 94.8% | A549/ATCC NSCLC 94.6% | 786-0 renal 100% | COLO 205 colon 96.9% | DU-145 prostate 113% | K-562 leukemia 96.6% | MALME-3M melanoma 105% | MDA-MB-231 breast 91.5% | RXF 393 renal 97.5% | SF-268 CNS 107% | SF-295 CNS 110% | SF-539 CNS 105% | UACC-257 melanoma 92.6% | M14 melanoma 110% | HCT-15 colon 111%

O=C(C=C=Nc1ccccc1)C(=O)N=C=Cc1ccccc1
inactive: NCI-H23 lung 63.3% | NCI-H226 lung 67.7% | NCI-H322M lung 93.9% | HOP-62 NSCLC 90.5% | NCI-H460 lung 92.2% | A549/ATCC NSCLC 79.8% | 786-0 renal 79.3% | COLO 205 colon 13.5% | DU-145 prostate 40.2% | MDA-MB-231 breast 94.6% | SF-268 CNS 69.1% | SF-295 CNS 99.3% | SF-539 CNS 85.1% | UACC-257 melanoma 43.3% | M14 melanoma 44.2% | HCT-15 colon 11.4%
active: NCI-H522 lung -82.5% | K-562 leukemia -18.8% | MALME-3M melanoma -20.9% | RXF 393 renal -46%

CC(=O)c1cc(C(=O)c2ccc3c(c2)Sc2ccccc2N3)c2c(C)cc(C)cn12
active: NCI-H460 lung 0.69% | NCI-H522 lung -31.2% | A549/ATCC NSCLC 3.95% | 786-0 renal 4% | COLO 205 colon -37.4% | DU-145 prostate 2.22% | K-562 leukemia 4.47% | MDA-MB-231 breast -13.5% | SF-295 CNS -1.02% | SF-539 CNS -2.53% | M14 melanoma 9.62%
inactive: NCI-H23 lung 26.7% | NCI-H226 lung 30% | NCI-H322M lung 44.9% | HOP-62 NSCLC 20.8% | MALME-3M melanoma 69.6% | RXF 393 renal 34.3% | SF-268 CNS 11.9% | UACC-257 melanoma 26.9% | HCT-15 colon 15%
